# Screening data: PubChem, several laboratories
# D1 allo mod: D1 CRE-luciferase signal change, two-sided – cell-based, HEK293 D1, dopamine EC30, D1 allosteric modulator project, primary screen; B-score at 10 µM; actives 5.9% (n = 58,000); dopamine EC30 potentiation; actives deviate in either direction;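 active = luminescence count or its row- and column-corrected plate score outside the 99.7% band of the plate's sample wells, on either side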
# Target sequence (P21728 whole entry, looked up): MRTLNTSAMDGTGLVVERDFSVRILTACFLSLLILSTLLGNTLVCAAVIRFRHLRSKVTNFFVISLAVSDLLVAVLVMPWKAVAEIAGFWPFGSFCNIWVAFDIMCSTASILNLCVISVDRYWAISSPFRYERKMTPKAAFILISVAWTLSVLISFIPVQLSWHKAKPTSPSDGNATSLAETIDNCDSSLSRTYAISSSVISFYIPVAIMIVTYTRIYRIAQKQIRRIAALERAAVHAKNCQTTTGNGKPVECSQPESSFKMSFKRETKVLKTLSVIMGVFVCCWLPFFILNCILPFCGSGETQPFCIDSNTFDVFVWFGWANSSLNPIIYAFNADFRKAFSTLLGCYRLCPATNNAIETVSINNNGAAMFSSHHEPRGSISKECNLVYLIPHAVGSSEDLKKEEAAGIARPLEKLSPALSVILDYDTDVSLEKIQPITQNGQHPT
# CYP2C19 inhib: blockers of cytochrome P450 2C19 activity – biochemical, luminescence, ADME assay, primary screen; P33261; CYP2C19 Supersomes, luciferin-H EGE luminescence, 30 min; inhibition, % at 5 µM; actives 21% (n = 96,000); AID 778, 2007;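 active = CYP2C19 inhibition above a set limit at 5 µM in the primary screen, cut at about 50% in these data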;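 also: plate controls were negative control wells for no effect and 2.5 mM tranylcypromine positive control for full effect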
# CYP2C9 inh: blockers of cytochrome P450 2C9 activity – biochemical, luminescence, ADME assay, primary screen | CYP2C9 Supersomes, luciferin-H conversion | inhibition, % at 5 µM | actives 20% (n = 96,000) | P11712;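 active = blocking of liver enzyme CYP2C9 beyond about 50% at 5 µM, limit read from the data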
# CYP2C19 activ: human CYP2C19 activators, primary screen, biochemical, luminescence | Cytochrome P450 2C19 (Homo sapiens), P33261 | recombinant CYP2C19, luciferin-H EGE luminescence; hits give high values; 0 = fully inhibited enzyme, 1 = untreated enzyme | activation factor at 5 µM | 96,000 tested, under 10 active | AID 1025, 2008;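 active = activation factor of at least 2 at 5 µM in the primary screen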;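 also: 0 = wells with 2.5 mM tranylcypromine and 1 = vehicle-only wells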
# hDAT+cocaine: changed hDAT dopamine uptake under cocaine IC80, either direction, primary screen, cocaine antagonist project, cell-based, LLC-PK1 hDAT, [14C]-dopamine uptake, MLSMR. Sodium-dependent dopamine transporter (Homo sapiens), Q01959. LLC-PK1 hDAT cells, [14C]-dopamine uptake with cocaine IC80; actives deviate in either direction. B-score at 10 µM. actives 1.3% (n = 110,000);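 active = Z score or B-score, a plate-position-corrected score, falls beyond the plate's 99.7% confidence bounds, in either direction; inactive = both scores lie inside the 99.7% bounds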;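 also: scored against the spread of the other compound wells on the same plate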
# CYP2C9 act: human CYP2C9 activators, primary screen, biochemical, luminescence | activation factor at 5 µM | recombinant CYP2C9, luciferin-H conversion; hits give high values; factor 1 = untreated enzyme, 0 = blocked | actives 1.4% (n = 96,000) | AID 1024, 2008 | Cytochrome P450 2C9 (Homo sapiens), P11712;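 active = activation factor of 2 or more for CYP2C9 at a 5 µM dose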;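 also: 0 = sulfaphenazole-blocked wells and 1 = vehicle-only wells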
# Starred values were filed as active, the others as inactive; · = not tested or not shown. Shown are actives, neighbours in structure and some others; about 28% of the full set was active somewhere.
SMILES,D1 allo mod,CYP2C19 inhib,CYP2C9 inh,CYP2C19 activ,hDAT+cocaine,CYP2C9 act
Cc1ccc(NC(=O)c2ccc(Cl)c(N3C(=O)C=CC3=O)c2)cc1,·,-2,62*,1,-0.0099,0.4
CCN(CCCNC(=O)CN(C)S(=O)(=O)c1cccc2nsnc12)c1ccccc1,1.6,37,74*,0.6,·,0.3
O=C(CSc1nnc(-c2ccncc2)n1C1CCCCC1)Nc1cccc(O)c1,0.57,45,46,0.5,0.55,0.5
Cc1ccc(S(=O)(=O)C2(C(=O)N3CCCCCC3)CC2)cc1,-0.034,79*,9,0.2,-0.43,0.9
COc1ccc(Nc2nccc(OC)c2C#N)cc1,·,-9,3,1.1,0.28,1
O=C(c1ccccc1)N1CCN(S(=O)(=O)N2CCCCC2)CC1,0.26,87*,49,0.1,-0.21,0.5
C=CCNc1ncnc2c1[nH]c1ccc(C)cc12,-0.63,45,56*,0.6,0.89,0.4
CCCCNC(=O)CCNS(=O)(=O)c1ccc(Br)cc1,·,19,-166,0.8,-0.081,2.7*
CCc1ccc2c(c1)cc(CN(C(=S)Nc1ccccc1C)C1CC1)c1nnnn12,·,-2,45,1,0.19,0.5
Cc1nc(N2CCN(c3ccccc3)CC2)nc2c1C(=O)CC(c1ccccc1)C2 (stereo not given),-0.61,42,83*,0.6,-1.2,0.2
Cc1nn(Cc2n[nH]c(=S)n2Cc2ccccc2)c(C)c1Cl,·,53*,21,0.5,-0.6,0.8
Cc1csc(NC(=O)C2CCCN(S(=O)(=O)c3cnc[nH]3)C2)n1 (stereo not given),-0.86,0,13,1,-0.48,0.9
COc1ccc(-n2ncc3c(NCCCn4ccnc4)ncnc32)cc1,·,·,·,·,-0.94,·
O=C(CC1CC2CCC1C2)NCc1cccs1 (stereo not given),1,66*,19,0.3,0.017,0.8
CC1(C)N=C(N)NC(Nc2ccccc2)=N1,·,·,·,·,0.88,·
Cc1csc(SCCn2c(N3CCN(c4ccccc4)CC3)nc3c2c(=O)[nH]c(=O)n3C)n1,-0.66,49,52*,0.5,0.43,0.5
O=C(Nc1ccc(Cl)cc1)c1cc(S(=O)(=O)N2CCOCC2)cs1,·,8,35,0.9,0.26,0.7
COC(=O)c1ccc(NS(=O)(=O)c2ccc(SC)cc2)cc1,-0.91,-14,7,1.1,-0.94,0.9
CCOC(=O)c1[nH]c(C)c(C(=O)C(C)C)c1C,·,51*,14,0.5,-0.4,0.9
COC(=O)C1=C(C(=O)OC)[C@@H]2N(Cc3ccccc3)c3ccccc3[C@@]23C[C@@H](C(=O)OC)N(C(=O)C2CCC2)C3=N1,·,·,·,·,-0.34,·
CCCNS(=O)(=O)c1ccc(NC(=O)c2cccnc2)cc1,·,38,98*,0.6,0.48,0
O=C(C1CCCN(S(=O)(=O)c2cccc3nonc23)C1)N1CCC(Cc2ccccc2)CC1 (stereo not given),-0.29,51*,-79,0.5,0.026,1.8
c1ccc(Cn2nnnc2C(c2cccs2)N2CCc3ccccc3C2)cc1 (stereo not given),0.61,92*,70*,0.1,0.71,0.3
O=C1NC2(CCCC2)N=C1c1ccc(Cl)cc1,2,84*,20,0.2,0.32,0.8
Cc1onc(-c2ccncc2)c1C(=O)O,-0.2,-9,11,1.1,-0.54,0.9
O=C(C1CCCN(S(=O)(=O)c2cccs2)C1)N1CCN(C2CCCCC2)CC1 (stereo not given),·,14,28,0.9,-0.15,0.7
CCc1nnc(NC(=O)c2cc(-c3ccccc3)nn2-c2ccccc2)s1,·,6,7,0.9,1.3,0.9
O=C1CCCN1c1ccc(S(=O)(=O)Nc2ccc3c(c2)OCCO3)cc1,0.18,44,40,0.6,-0.59,0.6
